This note sets out measurements from PubChem BioAssay (Tox21).

Several values for one entry are separate records, joined by “and”; a condition that tells them apart may be missing. Equal values may be shown once. Unmarked numbers belong to inactive results. Inconclusive results are not listed. Activity calls are given as the source filed them. Unless noted, calls follow the shape of the dose curve; as a rule, active = well fitted curve in the direction sought with a large enough effect in the repeat runs; inconclusive = weak or mixed curves; inactive = no such curve, though single readings can be large; an effect the other way counts as inactive or inconclusive.

The nature of test [1]: qHTS assay for small molecules that induce genotoxicity in human embryonic kidney cells expressing luciferase-tagged ATAD5 (AID 651632). Also: nearly all actives have a fitted effect of over 15% in size. The gist of the method:
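Concentration-response screen for ATAD5 upregulation in HEK293T luciferase reporter cells; 16 hr treatment at 37C, then luminescence after 30 min with Amplite at room temperature.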
A general note: Quantitative high-throughput screening tests each substance at several concentrations.

Test [2] in a line: qHTS assay for small molecule agonists of the p53 signaling pathway - cell viability (AID 651633; calls by dose curve; also: nearly all actives have a fitted effect of over 30% in size; also: potency is read from the fitted curve at half-maximal effect). Put shortly: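 p53RE-bla cells, seeded at 4,000 per well and rested 5 h at 37 C/5% CO2, received compounds in DMSO for 16 h at 37 C. CellTiter-Glo was then added, and luminescence was read after 30 min at room temperature to gauge cytotoxicity.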
Test [3] is described as follows: qHTS assay for small molecules that induce genotoxicity in human embryonic kidney cells expressing luciferase-tagged ATAD5 - cell viability (AID 651634; calls by dose curve; also: nearly all actives have a fitted effect of over 25% in size; also: potency is read from the fitted curve at half-maximal effect). The gist of the method:
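15.5 hr compound or vehicle exposure of HEK293T cells expressing luciferase-tagged ATAD5 at 37C; live-cell protease activity is read by fluorescence after 30 min of CellTiter-Fluor.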

Test [4] is described as follows: qHTS assay for small molecule disruptors of the mitochondrial membrane potential - cell viability (AID 720634; calls by dose curve; also: nearly all actives have a fitted effect of over 20% in size; also: potency is read from the fitted curve at half-maximal effect). Put shortly:
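In this qHTS format, HepG2 cells plated overnight were pinned with compound, incubated 1 hr, and assayed for ATP luminescence with CellTiter-Glo after m-MPI dye addition.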

The nature of test [5]: qHTS assay to test for compound auto fluorescence at 590 nm (red) in HepG2 cells (AID 720674). Put shortly:
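Intrinsic compound fluorescence in the red window (Ex/Em 540/590 nm) is measured in attached HepG2 cells exposed for 1 hr, DMSO vehicle as baseline, benchmarked to Rose Bengal sodium.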

The nature of test [6]: qHTS assay to test for compound auto fluorescence at 535 nm (green) in HepG2 cells (AID 720675).
Test [7] in a line: qHTS assay to test for compound auto fluorescence at 460 nm (blue) in HEK293 cells (AID 720678). The gist of the method:
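Blue-channel (Ex/Em 405/460 nm) intensity measured in HEK293 cultures after overnight compound exposure at 37C; signal expressed relative to triamterene. Cells plated 2,000 per well in 10% dialyzed FBS medium and allowed 4-5 hr to attach.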

Test [8] in a line: qHTS assay to test for compound auto fluorescence at 590 nm (red) in HEK293 cells (AID 720679). Put shortly: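 Red-channel autofluorescence (Ex/Em 540/590 nm; Rose Bengal sodium reference) was measured after overnight 37C, 5% CO2 exposure of attached HEK293 cells, 2,000 per well in medium with 10% dialyzed FBS.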
A short description of test [9]: qHTS assay to test for compound auto fluorescence at 535 nm (green) in HEK293 cells (AID 720680).
Test [10] can be described thus: qHTS assay to test for compound auto fluorescence at 460 nm (blue) in HEK293 cell free culture (AID 720681). Put shortly: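 Test compounds were pinned into cell-free culture medium (DMEM with 10% FBS) and fluorescence was read directly at Ex/Em 405/460 nm. Signals were expressed as fluorescence equivalents of triamterene, with DMSO vehicle as control.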
Test [11] in a line: qHTS assay to test for compound auto fluorescence at 535 nm (green) in HEK293 cell free culture (AID 720682). The gist of the method: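 Cell-free medium (DMEM, 10% FBS) receives compound or DMSO by pintool. Plate read directly at Ex 485/Em 535 nm. Signal converted to fluorescein equivalency.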
The nature of test [12]: qHTS assay to test for compound auto fluorescence at 590 nm (red) in HEK293 cell free culture (AID 720683). Put shortly: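 Tox21 10K library compounds were pinned into cell-free DMEM with 10% FBS and fluorescence was read at excitation 540 nm. Activity is expressed as Rose Bengal sodium equivalency.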
Test [13] is described as follows: qHTS assay to test for compound auto fluorescence at 590 nm (red) in HepG2 cell free culture (AID 720684). Put shortly:
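Ex 540 / Em 590 nm read of compound in cell-free MEM (10% FBS). Rose Bengal sodium reference.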

A short description of test [14]: qHTS assay to test for compound auto fluorescence at 460 nm (blue) in HepG2 cell free culture (AID 720685). Put shortly: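 Cell-free plates of MEM plus 10% FBS received 23 nL compound or DMSO vehicle; blue-channel (405/460 nm) intensity scored against triamterene as reference fluorophore.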
A short description of test [15]: qHTS assay to test for compound auto fluorescence at 535 nm (green) in HepG2 cell free culture (AID 720686).
Test [16] can be described thus: qHTS assay to test for compound auto fluorescence at 460 nm (blue) in HepG2 cells (AID 720687). Put shortly:
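Cells (2,000/well in MEM with 10% FBS) attached overnight at 37 C, then were exposed to compound or DMSO for 1 hr at 37 C, 5% CO2. Fluorescence read at Ex/Em 405/460 nm, expressed as triamterene-equivalent signal.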

Test [17] concerns the target Glucocorticoid receptor (Homo sapiens) (UniProt P04150). The test can be described thus: qHTS assay to identify small molecule agonists of the glucocorticoid receptor (GR) signaling pathway (AID 720691; active = well fitted activation curve with a large enough effect in the signal ratio in the repeat runs, not every such curve was filed as active; the % refers to the signal ratio). The conditions noted are these: GR-bla HeLa, beta-lactamase reporter ratio, 18 h; activation: at 62.4 µM (top of the series). Put shortly: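 Measures GR pathway activation through a GRE-beta-lactamase reporter stably integrated in HeLa cells, with 18 h compound treatment at 37 C and fluorescence detection using a FRET substrate.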

Test [18] shares this target. Kind of test: qHTS assay to identify small molecule antagonists of the glucocorticoid receptor (GR) signaling pathway (AID 720692; active = well fitted inhibition curve with a large enough effect in the signal ratio in the repeat runs, not every such curve was filed as active; the % refers to the signal ratio). The gist of the method:
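Tox21 10K library screened in concentration-response for blockade of dexamethasone (5 nM final)-induced GRE-bla reporter activity in HeLa cells; 18 h treatment, fluorescence read.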

Test [19] can be described thus: qHTS assay for small molecule disruptors of the mitochondrial membrane potential (AID 720635). Also: potency is read from the fitted curve at half-maximal effect. The gist of the method:
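HepG2 cells (2,000/well) attached overnight at 37C, then took compound for 1 hr at 37C, 5% CO2. Mito-MPS dye was added for 30 min; fluorescence was read at 490/535 nm (monomers) and 540/590 nm (aggregates).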

Glucocorticoid receptor (Homo sapiens), sequence (P04150 whole entry, looked up): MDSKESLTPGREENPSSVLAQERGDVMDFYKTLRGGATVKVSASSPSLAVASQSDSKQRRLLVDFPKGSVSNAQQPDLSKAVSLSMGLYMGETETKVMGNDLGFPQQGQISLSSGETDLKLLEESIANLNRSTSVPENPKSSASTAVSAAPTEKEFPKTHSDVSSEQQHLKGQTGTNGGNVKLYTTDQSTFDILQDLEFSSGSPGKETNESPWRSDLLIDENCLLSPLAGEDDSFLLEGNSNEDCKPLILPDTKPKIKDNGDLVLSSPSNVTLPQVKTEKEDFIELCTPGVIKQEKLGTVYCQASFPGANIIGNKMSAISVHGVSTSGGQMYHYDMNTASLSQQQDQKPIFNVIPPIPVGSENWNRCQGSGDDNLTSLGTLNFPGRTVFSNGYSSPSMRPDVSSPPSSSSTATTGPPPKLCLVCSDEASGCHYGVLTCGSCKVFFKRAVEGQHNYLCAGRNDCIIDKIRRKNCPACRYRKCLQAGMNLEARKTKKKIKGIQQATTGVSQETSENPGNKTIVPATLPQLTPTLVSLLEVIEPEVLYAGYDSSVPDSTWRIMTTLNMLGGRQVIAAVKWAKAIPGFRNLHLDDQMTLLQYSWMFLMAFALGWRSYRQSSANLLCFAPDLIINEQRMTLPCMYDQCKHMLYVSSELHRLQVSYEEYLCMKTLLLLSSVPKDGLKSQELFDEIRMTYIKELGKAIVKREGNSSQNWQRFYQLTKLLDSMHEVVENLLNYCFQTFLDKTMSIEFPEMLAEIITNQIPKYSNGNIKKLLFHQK

Take `[O]=[Zr]`: the Potency result in test [1], in [2], in [3], in test [4], in [5] and in [6] was “inactive” throughout. Further, the Potency entry in test [7], in [8], in test [9], in test [10], in test [11] and in test [12] was “inactive” throughout. Further, the Potency result in test [13], in test [14], in [15] and in [16] was “inactive” each time.

Take `S=P(N1CC1)(N1CC1)N1CC1`: the Potency entry in test [1], in [2], in test [3], in [4], in test [5] and in test [6] was “inactive” throughout. Further, the Potency result in test [7], in test [8], in [9], in [10], in test [11] and in test [12] was “inactive” each time. The Potency entry in test [13], in test [15], in [16], in test [17] and in test [18] was “inactive” throughout.

Regarding `COCC(=O)O[C@]1(CCN(C)CCCc2nc3ccccc3[nH]2)CCc2cc(F)ccc2[C@@H]1C(C)C`, the Potency entry in [1], in test [5], in [6], in test [7], in test [8] and in test [9] was “inactive” in each case. The Potency entry in test [10], in [11], in test [12], in test [13], in test [15] and in test [16] was “inactive” in each case. Moreover, the figures for the Potency in [2], in test [3] and in test [4] were 11.9 µM (active), 10.6 µM (active) and 26.6 µM (active), respectively.

On to `CCCCOC(=O)C(C)CC` (configuration not stated), for which the Potency result in test [1], in [2], in test [3], in test [4], in test [5] and in [6] was “inactive” throughout. For the same compound, the Potency result in test [7], in [8], in [9], in test [10], in test [11] and in test [12] was “inactive” throughout. The Potency result in test [13], in test [15] and in test [16] was “inactive” throughout.

As for `CCCCC(CC)COC(=O)c1ccc(O)cc1` (configuration not stated), the Potency entry in [1], in test [3], in test [5], in [7], in [8] and in test [9] was “inactive” throughout. The Potency entry in test [10], in [11], in test [12], in [13], in test [14] and in test [15] was “inactive” in each case. In addition, the Potency entry in [16] was “inactive”. For the same compound, the Potency is 54.3 µM (active) in test [2]; 8.6 µM (active) and 24.3 µM (active) in test [4]; 5.43 µM (active) and 6.11 µM (active) in test [19].

Consider `CCc1cccc(C)c1`, for which the Potency entry in [1], in test [2], in test [3], in test [4], in [5] and in [6] was “inactive” each time. Further, the Potency entry in [7], in test [8], in test [9], in [10], in test [11] and in [12] was “inactive” throughout. In addition, the Potency result in test [13], in test [15], in test [16], in test [17] and in test [18] was “inactive” in each case.

With `Cn1cnc2ncnc(N)c21`, the Potency entry in test [1], in [2], in [3], in test [4], in test [5] and in [6] was “inactive” in each case. Also, the Potency result in test [7], in test [8], in test [9], in [10], in test [11] and in test [12] was “inactive” each time. In addition, the Potency result in test [13], in test [14], in [15] and in [16] was “inactive” in each case.
